Data: the supplement of paper PMC12645437, “Orthogonal IMiD-Degron Pairs Induce Selective Protein Degradation in Cells” (ACS Chemical Biology, 2025)
The full ranking holds about 8,300 sequences; the median of “log2 fold change of degron read counts, EGFP-low vs EGFP+ sorted cells (limma voom), compound-induced degradation” is about -1.1, and the highest 2% start at about 3.2. This is one part of a sample in which the highest values are shown more often than they occur.

T1: CRBN, Q96SW2
T1 chain: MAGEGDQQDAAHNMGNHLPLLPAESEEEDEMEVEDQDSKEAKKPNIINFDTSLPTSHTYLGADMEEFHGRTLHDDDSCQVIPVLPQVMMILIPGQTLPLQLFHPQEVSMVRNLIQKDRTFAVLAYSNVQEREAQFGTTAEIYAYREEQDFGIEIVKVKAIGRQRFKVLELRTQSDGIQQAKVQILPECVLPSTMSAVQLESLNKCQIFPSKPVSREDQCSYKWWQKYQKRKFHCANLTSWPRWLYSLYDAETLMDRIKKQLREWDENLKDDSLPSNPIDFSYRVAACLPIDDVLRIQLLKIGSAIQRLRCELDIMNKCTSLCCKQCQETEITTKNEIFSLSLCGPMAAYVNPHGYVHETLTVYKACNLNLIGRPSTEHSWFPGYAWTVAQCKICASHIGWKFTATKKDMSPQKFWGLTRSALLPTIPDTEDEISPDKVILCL


Target: T1, CRBN, Q96SW2
Assay: log2 fold change of degron read counts, EGFP-low vs EGFP+ sorted cells (limma voom), compound-induced degradation; higher = more compound-induced degradation of the degron-EGFP fusion; degrons are variants of IKZF1/3 zinc finger 2; compound dose not given here
Conditions: Jurkat, 18 h
[1] = compound: compound 19 (5-tert-butyl-thalidomide)
[2] = compound: compound 22 (5-morpholino-thalidomide)
[3] = compound: compound 33 (diphenyl IMiD analogue)
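Also: pooled lentiviral library of zinc finger degron-EGFP fusions in mCherry-positive Jurkat cells, FACS-sorted after compound exposure, with degron abundance counted by next-generation sequencing.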

Sequence | log2 fold change of degron read counts [1] | log2 fold change of degron read counts [2] | log2 fold change of degron read counts [3] | log2 fold change of degron read counts (compound: thalidomide)
FMCNVCGAQFTQKGNLLRHIKL [46F_47M_49N_50V_52G_53A_54Q_55F_67L_, Q9UKT9] | -1.96 | -1.18 | 1.65 | -0.484
FYCNVCGAEFTQKGNLLRHIKL [46F_47Y_49N_50V_52G_53A_54E_55F_67L_, Q9UKT9] | 0.141 | -0.307 | -0.204 | -1.92
FDCSVCGHGFTQKGNLLRHIKL [46F_47D_49S_50V_52G_53H_54G_55F_67L_, Q9UKT9] | -2.13 | -2.49 | -2.85 | -2.61
FICEICGHPFTQKGNLLRHIKL [46F_47I_49E_50I_52G_53H_54P_55F_67L_, Q9UKT9] | -2.2 | -1.74 | -1.09 | -0.749
FTCNQCGAFFTQKGNLLRHIKL [46F_47T_49N_50Q_52G_53A_54F_55F_67L_, Q9UKT9] | -2.21 | -2.47 | -2.04 | -1.89
FMCDQCGAMFTQKGNLLRHIKL [46F_47M_49D_50Q_52G_53A_54M_55F_67L_, Q9UKT9] | -2.85 | -3.27 | -1.88 | -2.89
FVCEICGRYFTQKGNLLRHIKL [46F_47V_49E_50I_52G_53R_54Y_55F_67L_, Q9UKT9] | -1.62 | -1.93 | -1.15 | -0.136
LVCPICGFQCTQKGNLLRHIKL [46L_47V_49P_50I_52G_53F_54Q_55C_67L_, Q9UKT9] | 1.16 | 2.72 | 2.04 | 3.09
LACPICGFQCTQKGNLLRHIKL [46L_47A_49P_50I_52G_53F_54Q_55C_67L_, Q9UKT9] | 3.44 | 2.59 | 1.86 | 1.78
LHCPICGFQCTQKGNLLRHIKL [46L_47H_49P_50I_52G_53F_54Q_55C_67L_, Q9UKT9] | 2.57 | 2.67 | 2.36 | 1.96
LGCPICGFQCTQKGNLLRHIKL [46L_47G_49P_50I_52G_53F_54Q_55C_67L_, Q9UKT9] | 3.74 | 2.31 | 1.15 | 1.18
LSCPICGFQCTQKGNLLRHIKL [46L_47S_49P_50I_52G_53F_54Q_55C_67L_, Q9UKT9] | 2.31 | 2.18 | 1.54 | 1.93
LECPICGFQCTQKGNLLRHIKL [46L_47E_49P_50I_52G_53F_54Q_55C_67L_, Q9UKT9] | -0.146 | -0.246 | 2.16 | 3.16
FCCPQCGAHFTQKGNLLRHIKL [46F_47C_49P_50Q_52G_53A_54H_55F_67L_, Q9UKT9] | -1.46 | -2.19 | -0.412 | -1.42
FKCNQCGHPFTQKGNLLRHIKL [46F_47K_49N_50Q_52G_53H_54P_55F_67L_, Q9UKT9] | -2.61 | -2.63 | -2.72 | -2.3
LKCEICGFTCTQKGNLLRHIKL [46L_47K_49E_50I_52G_53F_54T_55C_67L_, Q9UKT9] | -1 | -2.29 | -1.73 | 0.124
LGCEICGFTCTQKGNLLRHIKL [46L_47G_49E_50I_52G_53F_54T_55C_67L_, Q9UKT9] | 2.28 | 2.37 | 0.519 | 0.415
LMCEICGFTCTQKGNLLRHIKL [46L_47M_49E_50I_52G_53F_54T_55C_67L_, Q9UKT9] | 0.136 | 1.5 | 3.07 | 2.97
LWCEICGFTCTQKGNLLRHIKL [46L_47W_49E_50I_52G_53F_54T_55C_67L_, Q9UKT9] | 3.55 | 3.79 | 3.08 | 1.83
LQCEICGFTCTQKGNLLRHIKL [46L_47Q_49E_50I_52G_53F_54T_55C_67L_, Q9UKT9] | 1.59 | 2.54 | 2.34 | 3.65
LYCEICGFTCTQKGNLLRHIKL [46L_47Y_49E_50I_52G_53F_54T_55C_67L_, Q9UKT9] | 3.57 | 3.51 | 3.19 | 2.25
LCCEICGFTCTQKGNLLRHIKL [46L_47C_49E_50I_52G_53F_54T_55C_67L_, Q9UKT9] | 2.49 | 2.78 | 2.65 | 2.98
LVCEICGFTCTQKGNLLRHIKL [46L_47V_49E_50I_52G_53F_54T_55C_67L_, Q9UKT9] | 1.83 | 2.47 | 2.5 | 3.21
LDCEICGFTCTQKGNLLRHIKL [46L_47D_49E_50I_52G_53F_54T_55C_67L_, Q9UKT9] | 0.0603 | -0.828 | -0.732 | 0.278
LSCEICGFTCTQKGNLLRHIKL [46L_47S_49E_50I_52G_53F_54T_55C_67L_, Q9UKT9] | 3.05 | 2.87 | 1.94 | 1.96
LTCEICGFTCTQKGNLLRHIKL [46L_47T_49E_50I_52G_53F_54T_55C_67L_, Q9UKT9] | 1.29 | 2.89 | 2.18 | 3.14
LLCEICGFTCTQKGNLLRHIKL [46L_47L_49E_50I_52G_53F_54T_55C_67L_, Q9UKT9] | 0.0109 | -0.207 | 1.27 | 2.65
LACEICGFTCTQKGNLLRHIKL [46L_47A_49E_50I_52G_53F_54T_55C_67L_, Q9UKT9] | 3.48 | 3.3 | 1.55 | 1.36
